Measurements: PubChem BioAssay (NCATS)
Values joined by “and” are separate entries in the source; they are usually repeats but may differ in a detail not shown here. Identical values can stand only once. Inconclusive results are not listed. Active and inactive are the calls of the source. The call rests on the fitted dose curve.

Test: Primary qHTS to identify inhibitors of SARS-CoV-2 cell entry (AID 1645846); further: nearly all actives have a fitted effect of over 45% in size
Conditions: SARS-CoV-2 pseudovirus cell entry assay, luminescence; activity change, negative = inhibition: at 57.1 µM (top of the series) unless noted
Summary of the method: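 Entry measured by luciferase signal 48 h after adding SARS-CoV-2-S pseudotyped MLV particles to HEK293-ACE2 cells preincubated 1 h with compounds. Normalisation: bald particles and spike particles.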
Potency means the concentration at half of the fitted maximal effect.

SMILES | Potency | activity change, negative = inhibition
Nc1nc(NC2CC2)c2ncn([C@H]3C=C[C@@H](CO)C3)c2n1 | inactive | 
COc1ccc2c(c1)OC(C)(C)C(c1ccccc1)C2c1ccc(OCCN2CCCC2)cc1 (stereo not given) | 15.8 µM (active) | 
COc1cc([C@@H]2c3cc4c(cc3C(O[C@@H]3O[C@@H]5CO[C@@H](c6cccs6)OC5[C@H](O)[C@H]3O)C3COC(=O)[C@@H]32)OCO4)cc(OC)c1O (stereo not given in full) |  | -95.7%
C[C@H]1O[C@@H](O[C@H]2[C@@H](O)C[C@H](O[C@H]3[C@@H](O)C[C@H](O[C@H]4CC[C@@]5(C)[C@H](CC[C@@H]6[C@@H]5C[C@@H](O)[C@]5(C)[C@@H](C7=CC(=O)OC7)CC[C@]65O)C4)O[C@@H]3C)O[C@@H]2C)C[C@H](O)[C@@H]1O |  | -96.3% and -94.1%
CC[C@@]1(O)C(=O)OCc2c1cc1n(c2=O)Cc2cc3c([N+](=O)[O-])cccc3nc2-1 |  | -97% [at 114 µM]
COc1cc2c(cc1O)CCN[C@]21CS[C@@H]2c3c(OC(C)=O)c(C)c4c(c3[C@H](COC1=O)N1[C@@H]2[C@H]2c3c(cc(C)c(OC)c3O)C[C@@H]([C@@H]1O)N2C)OCO4 |  | -92.8% [at 11.3 µM]
CN(C)C/C=C/C(=O)Nc1cc2c(Nc3ccc(F)c(Cl)c3)ncnc2cc1OC1CCOC1 (stereo not given) | 10 µM (active) | 
CC(=O)OC1CC(OC2C(O)CC(OC3C(O)CC(OC4CCC5(C)C(CCC6C5CCC5(C)C(C7=CC(=O)OC7)CCC65O)C4)OC3C)OC2C)OC(C)C1O (stereo not given) |  | -96.7%
OCCOc1ccc(/C(=C(/CCCl)c2ccccc2)c2ccccc2)cc1 |  | -9.9% and -6.02%
CC(C)C[C@H](NC(=O)CNC(=O)c1cc(Cl)ccc1Cl)B1OC(=O)C(CC(=O)O)(CC(=O)O)O1 |  | -97.4%
CO[C@H]1C[C@@H]2CC[C@@H](C)[C@@](O)(O2)C(=O)C(=O)N2CCCC[C@H]2C(=O)O[C@H]([C@@H](C)C[C@@H]2CC[C@@H](O)[C@H](OC)C2)CC(=O)[C@H](C)/C=C(\C)[C@@H](O)[C@@H](OC)C(=O)[C@H](C)C[C@H](C)/C=C/C=C/C=C/1C | 20 µM (active) | 
CO[C@H](C(=O)[C@@H](O)[C@@H](C)O)C1Cc2cc3cc(O[C@H]4C[C@@H](O[C@H]5C[C@@H](O)[C@H](O)[C@@H](C)O5)[C@@H](O)[C@@H](C)O4)c(C)c(O)c3c(O)c2C(=O)[C@H]1O[C@H]1C[C@@H](O[C@H]2C[C@@H](O[C@H]3C[C@](C)(O)[C@H](O)[C@@H](C)O3)[C@H](O)[C@@H](C)O2)[C@H](O)[C@@H](C)O1 (stereo not given in full) |  | -92.7%
Cc1cc(-c2ccc(N=Nc3ccc4c(S(=O)(=O)O)cc(S(=O)(=O)O)c(N)c4c3O)c(C)c2)ccc1N=Nc1ccc2c(S(=O)(=O)O)cc(S(=O)(=O)O)c(N)c2c1O |  | -2.58%
CNC(C)C(O)c1ccccc1 (stereo not given) |  | -30.3%
C(=C\c1ccncc1)/c1ccccc1 | inactive | 
